From PubChem
FMDV inh: antivirals against foot and mouth disease virus. FMDV antiviral cell-based qHTS. Potency, µM (highest dose often 57.9 µM), for inactives: at the top dose activity change, negative = inhibition, actives largely listed as inhibitors. 410,000 compounds, 1.2% hits; calls by dose curve; tested in HEK293T cells; note: read-out not given here; potency is the fitted concentration of half-maximal effect; % is set by controls: 0 for no effect and ±100 for the full control effect; nearly all actives have a fitted effect of over 45% in size
Shiga toxin inh: inhibitors of Shiga toxin in Vero cells; Vero cells, Shiga toxin protein synthesis inhibition reporter; inhibition, % at 38.7 µM; 290,000 compounds, 9.2% hits; AID 2315; in the data active = inhibition mostly above about 28%, no sharp cut-off; inactive = mostly below about 43%; note: 0% is about no effect
Sm TGR inh: inhibitors of Schistosoma mansoni thioredoxin glutathione reductase; Q962Y6; purified TGR, DTNB reduction, TNB absorbance 405 nm; Potency, µM (titrated, usually from 114 µM), for the others: at the highest dose activity change, negative = inhibition, hits mostly inhibitors; 360,000 compounds, 3% hits; active = well fitted inhibition curve with a large enough effect; inconclusive = small, poorly fitted or top-dose-only effect; inactive = no such curve, though single readings can be large or run the other way; note: potency is the fitted concentration of half-maximal effect; % is set by controls: 0 for no effect and ±100 for the full control effect; nearly all actives have a fitted effect of over 60% in size
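First, TGR (20 nM dispensed) and NADPH were mixed with compound. Second, a 15 min room-temperature incubation followed. Third, further NADPH and then DTNB were added to start the reaction. Finally, TNB absorbance was monitored kinetically.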
Cycloheximide cs: counter-screen hit for Shiga toxin inhibitors, cycloheximide | cell reporter, cycloheximide protein synthesis inhibition counterscreen | 300,000 compounds, 12% hits | max response, %; in the data active = max response mostly above about 13%, no sharp cut-off; inactive = mostly below about 14%; note: read at 38.3 µM for the half of the compounds with a filed dose; 0% is about no effect
An asterisk follows results filed as active; ? = inconclusive; / = no result given; ! = not active in a repeat; [ ] = another dose, or the depositor's remark. In the library only some 12% were active in any assay of this set; here they are far more common.

SMILES	FMDV inh	Shiga toxin inh	Sm TGR inh	Cycloheximide cs
CC1CCN(S(=O)(=O)c2ccc3c(c2)N(CC(=O)Nc2ccc(F)c(Cl)c2)C(=O)CO3)CC1	-17%	/	-2%	/
Cc1ccc(NC(=S)NC(=O)c2ccccc2)cc1NC(=S)NC(=O)c1ccccc1	72%	54*	-8%	24*
Cc1cc(C(=O)Nc2ccccc2)nn1C(C)(C)C	12%	67*	17%	43*
Cc1ccccc1N=C1C(=O)Nc2ccccc21	-20%	/	/	/
CCOC(=O)c1c(-c2ccccc2)nc2cc(C)ccn12	30%	76*	-18%	54*
c1ccc(OCCSc2nnnn2C2CCCCC2)cc1	-22%	95*	?	30*
Cc1ccccc1C1CCCN(C(=O)c2cc(COc3c(F)cccc3F)on2)C1 (stereo not given)	-19%	5	-3%	2
O=C(CCC(=O)Nc1ccc(Cl)cc1)N/N=C/c1ccc2c(c1)OCO2	6%	-13	1%	-2
COc1ccc(-c2cc(C(=O)NCc3cccnc3)no2)cc1	69%	73*	11%	43*
Cc1ccc2c(CN3CCN(Cc4ccccc4)CC3)cc(=O)oc2c1C	-1%	4	-22%	-4
CC(=O)NCc1ccc(-c2nc3ccccc3s2)cc1	9%	58*	2%	39*
COc1ccc(-c2nc3ccccc3s2)cc1NC(C)=O	69%	100*	4%	35*
S=C(NCCc1ccccc1)Nc1ccc(N2CCCCC2)cc1	-3%	32	-14%	20*
COCCC(=O)N1CCCC(C(=O)c2ccc(Oc3ccccc3)cc2)C1 (stereo not given)	-17%	-17	-4%	14
CCOCCCn1c(=N)c(C(=O)NC(C)c2ccccc2)cc2c(=O)n3cccc(C)c3nc21 (stereo not given)	?	/	0%	/
CCN(c1ccccc1)S(=O)(=O)c1nnc(NC(=O)c2ccco2)s1	21%	-7	20µM*!	-3
O=C(CCc1ccccc1)NCCc1csc(-c2cccc(F)c2)n1	-13%	/	3%	/
O=C(O)CCc1ccc(-c2ccc(Br)cc2)n1CC(=O)O	11%	-7	?	-1
CN(C)c1ccc(/C=N/OC(=O)Nc2ccccc2)cc1	-36%	52*	-15%	37*
O=C(NC1CCC(O)CC1)c1ccc(-c2ccc([N+](=O)[O-])cc2)o1 (stereo not given)	13%	37	1.4µM*	17*
COc1ccc(C(=O)NCCc2ccccc2)cc1OC	77%	44*	-9%	28*
O=C(Cc1ccccc1)Nc1ccc(SC(F)F)cc1	48%	35	-8%	41*
CCOc1cc([N+](=O)[O-])cc2c1C(=O)Nc1ccccc1O2	0%	30	-2%	25*
Cc1cc(NC(=O)Nc2cccc(C(F)(F)F)c2)no1	-10%	-7	0%	2
CC(C)CN1C(=O)c2ccc(C(=O)Nc3nccs3)cc2C1=O	37%	26	-11%	13
SMILES	FMDV inh	Shiga toxin inh	Sm TGR inh	Cycloheximide cs
CC1(C)Cc2nc3sc4c(NCCO)ncnc4c3cc2CS1	8%	26	-17%	20*
COc1ccc(CCNC2CC(=O)N(CCc3ccccc3)C2=O)cc1 (stereo not given)	/	15	?	3
COC(=O)c1c(-c2ccc(Cl)cc2)noc1N1CCN(c2cccc(C(F)(F)F)c2)CC1	?	/	10%	/
Nc1cc(=O)[nH]c(SCC(=O)N2N=C(c3ccc4ccccc4c3)CC2c2ccccc2)n1 (stereo not given)	-19%	-5	11%	-2
Cc1cc(OCc2cc(C(=O)N(C)C(C)c3ccccn3)no2)cc(C)c1Cl (stereo not given)	20%	102*	-14%	41*
Cc1ccc(/C(N)=N/OC(=O)c2ccc3c(c2)OCO3)cc1	-1%	98*	0%	74*
CC1CCc2c(sc(NC(=O)C3CCCO3)c2C#N)C1 (stereo not given)	35%	107*	5%	37*
Cc1ccc(SC2CCN(C(=O)C3CCC(=O)N(C4CC4)C3)CC2)cc1 (stereo not given)	-14%	49*	-34%	27
Cn1cnc2c(N/N=C/c3cccs3)ncnc21	-1%	38*	4%	31*
COc1ccccc1NC(=O)Cn1c(=O)n(Cc2ccccc2)c(=O)c2c1c1cc(C)ccc1n2C	-3%	/	-8%	/
COc1cccc2cc(CC(=O)c3cc(C)ccc3C)c(=O)oc12	15%	71*	-6%	28*
CCCC1(C)Nc2ccccc2-c2nc3ccccc3n21 (stereo not given)	0%	81*	-23%	53*
CCOC(=O)N1CCN(C(=O)CSc2nnc(-c3ccc(C)c(C)c3)o2)CC1	0%	9	-2%	-2
CCc1c(C)nc2ncnn2c1NCCc1ccc(OC)cc1	11µM*	15	-2%	-2
COc1ccc(-c2csc(=Nc3ccccc3)n2CCO)cc1F	?	/	11%	/
CCc1ccc(C2c3c(-c4ccccc4)n[nH]c3C(=O)N2c2ccc(C(=O)O)cc2)cc1 (stereo not given)	-23%	/	-1%	/
Cc1cc(C)n(C(C)CC(=O)NCc2ccc(Cl)cc2)n1 (stereo not given)	-3%	/	0%	/
O=C1CSC(=S)N1N=Cc1c[nH]c2ccc(Br)cc12	-7%	/	/	/
Cc1ccc(-c2nc(CS(=O)(=O)CC(=O)NC3CC3)c(C)o2)cc1	-20%	-2	32µM*	-8
COc1ccc(OC)c(NC(=O)c2ccc(-c3csc(C)n3)cc2)c1	32%	/	-14%	16*
CCCN(CCC)C(=O)CC(c1ccccc1)c1ccc(C)cc1O (stereo not given)	-20%	10	9%	10
Cc1cccnc1NC(=S)Nc1ccc(F)cc1F	4%	77*	?	35*
O=c1c(-c2ccc(Cl)cc2)c[nH]n1-c1ccccc1	0%	78*	26%	25*
Cc1c(Cl)cccc1NC(=O)c1ccc2c(c1)CCN2S(=O)(=O)c1ccccc1	7%	/	1%	/
COc1cc(=O)n2c(c1C(=O)N(C)Cc1nonc1C)CCN(CC1CC=CCC1)CC2 (stereo not given)	5%	/	/	/
SMILES	FMDV inh	Shiga toxin inh	Sm TGR inh	Cycloheximide cs
COc1cccc(C(=O)c2cn(CC(=O)Nc3cccc(C)c3C)c3nc(C)ccc3c2=O)c1	0%	/	-1%	/
COc1ccc(CC(=O)NCCc2sc(-c3ccc(Cl)cc3)nc2C)cc1OC	0%	/	-4%	/
O=C(Nc1nc2ccccc2s1)c1ccc([N+](=O)[O-])o1	18%	48*	-18%	33*
Cc1cccc(Nc2nc(N)c([N+](=O)[O-])c(N3CCC(C)CC3)n2)c1	25µM*	-3	-3%	-5
COc1ccc(Oc2ccc(/C=N/NC(=O)c3cccnc3)cc2[N+](=O)[O-])cc1	0%	-6	0%	-2
COc1ccc(-c2csc(C)n2)cc1Br	1%	74*	7%	35*
O=C(NCc1cccs1)c1nn(-c2ccccc2Cl)nc1CO	-19%	/	5%	/
CCOc1cc(/C=C2/SC(=S)N(Cc3ccccc3)C2=O)ccc1O	22%	42*	-36%	16*
CC(C)(C)C1CCc2c(sc(NC(=O)c3noc4c3CCCC4)c2C#N)C1 (stereo not given)	9%	/	1%	/
Cn1cccc1/C=C1\SC(=Nc2ccc(O)cc2)NC1=O	36%	37*	-26%	44*
Cc1ccccc1C(=O)NC(=S)N(Cc1ccccc1)c1ccccn1	20%	/	/	/
O=C(COC(=O)c1cc(S(=O)(=O)N2CCc3ccccc3C2)ccc1Cl)NCc1ccco1	-6%	20	18µM*	1
CCCOc1ccc(/C=N/NC(=O)c2ccc3c(c2)OCO3)c(OCCC)c1	-17%	24	-8%	1
N#CC1CC(c2ccccc2)Nc2cc(Cl)ccc2N1 (stereo not given)	62%	69*	-22%	37*
CCOc1ccc(CCNC(=O)c2ccc3c(c2)N(Cc2ccccc2)C(=O)c2ccccc2S3=O)cc1OCC (stereo not given)	-28%	/	-10%	/
